{"source": "ChEMBL document CHEMBL1157539", "about": "“Thousands of chemical starting points for antimalarial lead identification” (Nature, 2010)"}
{"system": "Plasmodium falciparum", "assay": "GSK_TCMDC: Inhibition of Plasmodium falciparum 3D7 in whole red blood cells, using parasite LDH activity as an index of growth. Test compounds present at 2uM", "format": "functional", "units": {"Inhibition": "%"}}
{"smiles": "COc1c(C2CCN(CCCCNC(=O)c3ccc(-c4ccc(Cl)cc4)c(O)c3)CC2)ccc2c1CCCC2", "Inhibition": 100}
{"smiles": "COCCNCc1ccc(-c2ccc(CNc3ccc4ncccc4c3)cc2)cc1.O=C(O)C(F)(F)F", "Inhibition": 85}
{"smiles": "Br.NC1=NC2(CCCCC2)N(OCCCCCCC2CCCCC2)C(N)=N1", "Inhibition": 97}
{"system": "Plasmodium falciparum", "assay": "GSK_TCMDC: Inhibition of Plasmodium falciparum Dd2 in whole red blood cells, using parasite LDH activity as an index of growth. Test compounds present at 2uM", "format": "functional", "units": {"Inhibition": "%"}}
{"smiles": "CN(C)CCCN1CCN(C(=O)c2cc3cc(-c4ccccc4)ccc3n2S(=O)(=O)c2ccccc2)CC1", "Inhibition": 94}
{"smiles": "CN1Cc2ccc(NS(=O)(=O)c3ccc(-c4ccoc4)cc3)cc2C1.Cl", "Inhibition": 2}
{"smiles": "CCNc1cc(C)nc(Nc2ccc(F)cc2)n1", "Inhibition": 57}
{"smiles": "O=C(Nc1ccc(N2CCC(Nc3ccccn3)CC2)cc1)c1cnc(Cl)c(Cl)c1.O=C(O)C(F)(F)F", "Inhibition": 1}
{"smiles": "Cc1cc(OCCCN2CCC(NS(=O)(=O)c3ccc(Cl)c(Cl)c3)C2)c2ccccc2n1", "note": "(centres undefined)", "Inhibition": 37}
{"smiles": "O=C(Nc1cccc(OC2CCN(Cc3ccccc3)CC2)c1)Nc1cccc([N+](=O)[O-])c1.O=C(O)C(F)(F)F", "Inhibition": 48}
{"smiles": "COc1ccc(-c2cnc3[nH]cc(-c4ccc(C(=O)O)cc4)c3c2)cn1.O=C(O)C(F)(F)F", "Inhibition": 99}
{"smiles": "CCN(CC)CCN(Cc1ccc(-c2ccc(C(F)(F)F)cc2)cc1)C(=O)CN1C(CCc2cccc(F)c2F)=NS(=O)(=O)c2ccccc21", "Inhibition": 49}
{"smiles": "Cc1ccc(C2CCN(CCCCNC(=O)c3ccc(-c4ccc(C#N)cc4)cc3)CC2)c(O)c1", "Inhibition": 90}
{"smiles": "Cc1ccc2c(NC(=O)Nc3ccc(N(C)C)cc3)cc(C)nc2c1", "Inhibition": 20}
{"smiles": "Cc1ccc(Cn2ncc(N3CCCNCC3)c(Cl)c2=O)cc1NC(=O)Nc1ccc(-c2ccccc2)cc1", "Inhibition": 38}
